# From PubChem BioAssay (NCATS)
# Several values for one entry are separate records, joined by “and”; a condition that tells them apart may be missing. Equal values may be shown once. Inconclusive results are not listed. Entries that show only a call come without a potency. Activity calls are given as the source filed them. Unless noted, the call rests on the fitted dose curve; in most records, active means well fitted cell-killing curve with a large enough effect; inconclusive means small, poorly fitted or top-dose-only effect; inactive means flat fitted curve, though single readings scatter.
# Tests used:
# [1] = Cell Viability - LYMP2-010 (AID 981);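 further: cells exposed to compound for 24 hours at 37 °C; nearly all actives have a fitted effect of over 55% in size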
# In short: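 This 24 hr viability screen uses LYMP2-010 lymphoblastoid cells, quantifies ATP via luciferase luminescence, and derives AC50 from Hill fits of qHTS concentration-response data.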
# [2] = Cell Viability - LYMP2-012 (AID 982);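 further: cellular ATP by luciferase luminescence where a drop means cytotoxicity; cells exposed to compound for one day before reading; nearly all actives have a fitted effect of over 55% in size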
# [3] = Cell Viability - LYMP2-014 (AID 983); further: series mostly up to about 92 µM; nearly all actives have a fitted effect of over 50% in size
# In short: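 Quantitative HTS in lymphoblastoid cells: 24 hr compound exposure, then CellTiter-Glo ATP luminescence. Positive control was tetraoctylammonium bromide, 6.4pM to 92 uM.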
# [4] = Cell Viability - LYMP2-016 (AID 984);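 further: cells exposed to compound for 24 hours at 37 °C; nearly all actives have a fitted effect of over 55% in size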
# In short: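 Cytotoxicity was scored by luminescent ATP content (CellTiter-Glo) after 24 h compound exposure at 37 C of a human lymphoblastoid line at 2500 cells/well. Concentration-response data were fitted to the Hill equation for AC50.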
# [5] = Cell Viability - LYMP2-018 (AID 985); further: nearly all actives have a fitted effect of over 50% in size
# In short: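 In this qHTS viability assay, cells are treated for 24 hr and cellular ATP is quantified by luciferase-based luminescence, with tetraoctylammonium bromide as positive control.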
# [6] = Cell Viability - LYMP2-020 (AID 986); further: series mostly up to about 92 µM; nearly all actives have a fitted effect of over 55% in size
# In short: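 Cells at 2500 per well receive a 24 hr compound exposure at 37 C. Viability is measured as ATP-dependent luciferase luminescence, with AC50 modeled from qHTS concentration-response curves.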
# [7] = Cell Viability - LYMP2-022 (AID 987); further: nearly all actives have a fitted effect of over 55% in size
# In short: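 In this qHTS cytotoxicity screen, compound titrations were incubated 24 hr at 37 C with human lymphoblastoid cells in complete medium. Luciferase-based ATP luminescence provided the viability signal.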
# [8] = Cell Viability - LYMP2-024 (AID 988); further: nearly all actives have a fitted effect of over 60% in size
# In short: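 Cells at 2500 per well received compound for 24 hr after a 5 hr settling period. Viability was scored by CellTiter-Glo luminescence, with AC50 from Hill fits.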
# [9] = Cell Viability - LYMP2-026 (AID 989); further: nearly all actives have a fitted effect of over 50% in size
# In short: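 Acute toxicity screen in complete culture medium, with 24 hr compound exposure at 37 C. Viability read as cellular ATP via luciferase reaction, with tetraoctylammonium bromide (6.4pM to 92 uM) as positive control.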
# [10] = Cell Viability - LYMP1-002 - Assay at 40 hr (AID 994); further: nearly all actives have a fitted effect of over 60% in size
# In short: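 Concentration-dependent ATP loss after 40 hr treatment at 37 C defined toxicity; AC50 values were obtained by fitting the standard Hill equation.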
# [11] = qHTS Assay for Identification of Small Molecule Inducers of Hypoxia Response (AID 2120; active means well fitted curve in the direction sought with a large enough effect in the signal ratio, with a control signal flat, not every such curve was filed as active; the % refers to the signal ratio)
# In short: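 HRE-bla ME-180, 2500 cells/well, 0.5% dialyzed FBS medium; cpd titration, 17 h 37 degrees C; CCF4 2.5 h RT; Ex 405, Em 460/530 ratio -> %Activity, AC50.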
# [12] = biological target: Bile acid receptor (Homo sapiens) (UniProt Q96RI1); experiment: qHTS assay for small molecule antagonists of farnesoid X receptor signaling (AID 588526; calls by dose curve)
# Bile acid receptor (Homo sapiens), sequence (Q96RI1 whole entry, looked up): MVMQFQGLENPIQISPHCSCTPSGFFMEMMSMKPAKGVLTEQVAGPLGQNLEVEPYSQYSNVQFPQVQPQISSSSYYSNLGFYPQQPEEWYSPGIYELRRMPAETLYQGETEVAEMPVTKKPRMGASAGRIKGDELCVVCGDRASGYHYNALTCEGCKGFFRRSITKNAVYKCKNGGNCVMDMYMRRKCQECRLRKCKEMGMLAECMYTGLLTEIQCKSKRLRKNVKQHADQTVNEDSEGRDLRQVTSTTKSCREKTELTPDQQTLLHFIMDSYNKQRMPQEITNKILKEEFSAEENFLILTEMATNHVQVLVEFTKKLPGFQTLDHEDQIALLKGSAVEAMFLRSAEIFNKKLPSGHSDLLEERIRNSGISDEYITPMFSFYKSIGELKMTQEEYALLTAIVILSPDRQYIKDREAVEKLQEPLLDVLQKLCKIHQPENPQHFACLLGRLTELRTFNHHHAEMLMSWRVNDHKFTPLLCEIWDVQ
# In short: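 Beta-lactamase reporter antagonist mode: HEK293T FXR-UAS-bla cells, titrated compound, CDCA stimulation, 16 h 37 C, CCF4 dye 2 h RT. Data normalized to CDCA 50 uM and DMSO; Hill-fit IC50.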
# [13] = biological target: Glucocorticoid receptor (Homo sapiens) (UniProt P04150); experiment: qHTS assay for small molecule agonists of glucocorticoid receptor signaling (AID 588532; active means well fitted curve in the direction sought with a large enough effect in the signal ratio, with a control signal flat; the % refers to the signal ratio); details: HeLa MMTV-bla, beta-lactamase ratio, agonist, 18 h; stronger effect = higher value; percent of dexamethasone control, DMSO zero
# Glucocorticoid receptor (Homo sapiens), sequence (P04150 whole entry, looked up): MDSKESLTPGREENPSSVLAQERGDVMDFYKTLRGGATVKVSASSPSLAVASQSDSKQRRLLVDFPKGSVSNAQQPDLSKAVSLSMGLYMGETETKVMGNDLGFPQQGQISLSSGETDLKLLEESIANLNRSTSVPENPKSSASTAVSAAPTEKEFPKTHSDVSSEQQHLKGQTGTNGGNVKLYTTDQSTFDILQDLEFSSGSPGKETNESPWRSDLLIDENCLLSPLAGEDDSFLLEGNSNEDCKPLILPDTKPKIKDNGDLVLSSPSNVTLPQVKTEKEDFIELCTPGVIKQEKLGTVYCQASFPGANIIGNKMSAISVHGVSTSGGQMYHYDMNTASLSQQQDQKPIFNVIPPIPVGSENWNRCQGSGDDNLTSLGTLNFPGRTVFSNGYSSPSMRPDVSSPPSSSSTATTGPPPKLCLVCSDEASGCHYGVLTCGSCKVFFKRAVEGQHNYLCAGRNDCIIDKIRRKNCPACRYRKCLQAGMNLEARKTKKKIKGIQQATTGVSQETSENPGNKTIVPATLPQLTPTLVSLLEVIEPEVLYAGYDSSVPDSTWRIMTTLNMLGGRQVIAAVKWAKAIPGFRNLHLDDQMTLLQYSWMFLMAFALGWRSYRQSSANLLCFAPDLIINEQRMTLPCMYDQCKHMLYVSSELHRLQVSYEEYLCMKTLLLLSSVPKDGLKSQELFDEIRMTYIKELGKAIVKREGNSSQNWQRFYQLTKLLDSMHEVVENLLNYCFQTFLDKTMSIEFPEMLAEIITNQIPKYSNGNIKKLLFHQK
# In short: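 Agonist-mode qHTS: GRE-driven beta-lactamase in HeLa cells exposed 18 h to titrated compounds (up to 92 uM), then CCF4 ratio read after 2 h at RT; Hill-fitted EC50, efficacy relative to 0.1 uM dexamethasone.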
# [14] = biological target: Glucocorticoid receptor (Homo sapiens) (UniProt P04150); experiment: qHTS assay for small molecule antagonists of glucocorticoid receptor signaling (AID 588533; active means well fitted inhibition curve with a large enough effect in the signal ratio, with a control signal flat, not every such curve was filed as active; the % refers to the signal ratio;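 further: cells stimulated with 2 nM dexamethasone as agonist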)
# In short: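 Antagonist-mode qHTS: compound titrations added to GRE-bla HeLa cells, then dexamethasone 2 nM final; 18 h, 37 C. CCF4 FRET fluorescence normalized to dexamethasone and DMSO; IC50 from Hill fit.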
# [15] = qHTS assay for small molecule antagonists of peroxisome proliferator-activated receptor delta signaling (AID 588535; active means well fitted inhibition curve with a large enough effect in the signal ratio, with a control signal flat, not every such curve was filed as active; the % refers to the signal ratio;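 on max response: cells co-treated with a PPAR-delta agonist as stimulator during compound exposure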); details: HEK293T PPARd-UAS-bla, beta-lactamase FRET ratio, 18 h; 460 nm channel
# In short: (§1)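 Antagonist-mode qHTS using GeneBLAzer PPAR-delta-UAS-bla HEK293T cells; compound exposure 18 hrs at 37 C over a titration. Ratiometric CCF4 fluorescence at 460/530 nm; concentration-response points fitted to the Hill equation.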
# [16] = biological target: Peroxisome proliferator-activated receptor delta (Homo sapiens) (UniProt Q03181); experiment: as above
# Peroxisome proliferator-activated receptor delta (Homo sapiens), sequence (Q03181 whole entry, looked up): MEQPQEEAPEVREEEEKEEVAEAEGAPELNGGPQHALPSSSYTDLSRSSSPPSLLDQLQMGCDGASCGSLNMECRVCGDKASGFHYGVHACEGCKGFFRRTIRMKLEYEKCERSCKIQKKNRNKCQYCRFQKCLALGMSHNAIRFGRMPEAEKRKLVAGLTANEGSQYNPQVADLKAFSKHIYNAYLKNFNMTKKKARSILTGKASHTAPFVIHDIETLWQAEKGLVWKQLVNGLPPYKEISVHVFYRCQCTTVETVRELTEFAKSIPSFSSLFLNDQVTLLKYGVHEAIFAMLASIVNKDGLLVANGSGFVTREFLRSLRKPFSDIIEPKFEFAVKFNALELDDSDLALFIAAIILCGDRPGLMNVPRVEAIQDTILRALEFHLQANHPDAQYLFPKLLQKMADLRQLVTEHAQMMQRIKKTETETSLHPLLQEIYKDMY
# In short: as §1
# [17] = biological target: Peroxisome proliferator-activated receptor gamma (Homo sapiens) (UniProt P37231); experiment: qHTS assay for small molecule agonists of peroxisome proliferator-activated receptor gamma signaling (AID 588536; active means well fitted curve in the direction sought with a large enough effect in the signal ratio, with a control signal flat, not every such curve was filed as active; the % refers to the signal ratio)
# Peroxisome proliferator-activated receptor gamma (Homo sapiens), sequence (P37231 whole entry, looked up): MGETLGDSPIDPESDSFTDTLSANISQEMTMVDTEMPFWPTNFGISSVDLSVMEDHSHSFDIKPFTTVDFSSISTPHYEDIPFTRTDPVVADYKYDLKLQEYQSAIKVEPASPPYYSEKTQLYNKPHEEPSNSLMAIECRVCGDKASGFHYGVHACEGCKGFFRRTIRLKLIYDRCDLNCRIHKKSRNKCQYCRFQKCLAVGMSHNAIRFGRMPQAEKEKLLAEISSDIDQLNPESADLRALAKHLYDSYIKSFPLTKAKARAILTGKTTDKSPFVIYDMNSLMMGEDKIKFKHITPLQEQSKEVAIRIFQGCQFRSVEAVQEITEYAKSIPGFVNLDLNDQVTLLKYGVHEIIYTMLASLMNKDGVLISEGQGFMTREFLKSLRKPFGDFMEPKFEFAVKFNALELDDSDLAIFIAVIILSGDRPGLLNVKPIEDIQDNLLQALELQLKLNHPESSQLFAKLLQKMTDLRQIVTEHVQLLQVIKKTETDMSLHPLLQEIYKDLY
# In short: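 Compound treatment: 16 h, 37 C, HEK293 GeneBLAzer cells. Detection: CCF4, 2 h RT. Values: Hill-fit EC50, efficacy as % of 2 uM rosiglitazone.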
# [18] = biological target: Peroxisome proliferator-activated receptor gamma (Homo sapiens) (UniProt P37231); experiment: qHTS assay for small molecule antagonists of peroxisome proliferator-activated receptor gamma signaling (AID 588537; active means well fitted inhibition curve with a large enough effect in the signal ratio, with a control signal flat, not every such curve was filed as active; the % refers to the signal ratio;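 further: reporter cells co-stimulated with 50 nM rosiglitazone agonist during compound treatment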)
# In short: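 Cell-based beta-lactamase assay; GW9662 served as the antagonist control. Stimulation used rosiglitazone, final 50 nM, 16 h, 37 C.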
# [19] = biological target: Vitamin D3 receptor (Homo sapiens) (UniProt P11473); experiment: qHTS assay for small molecule antagonists of vitamin D receptor signaling (AID 588541; calls by dose curve;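 further: receptor activated by calcitriol during compound treatment; series mostly up to about 77 µM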)
# Vitamin D3 receptor (Homo sapiens), sequence (P11473 whole entry, looked up): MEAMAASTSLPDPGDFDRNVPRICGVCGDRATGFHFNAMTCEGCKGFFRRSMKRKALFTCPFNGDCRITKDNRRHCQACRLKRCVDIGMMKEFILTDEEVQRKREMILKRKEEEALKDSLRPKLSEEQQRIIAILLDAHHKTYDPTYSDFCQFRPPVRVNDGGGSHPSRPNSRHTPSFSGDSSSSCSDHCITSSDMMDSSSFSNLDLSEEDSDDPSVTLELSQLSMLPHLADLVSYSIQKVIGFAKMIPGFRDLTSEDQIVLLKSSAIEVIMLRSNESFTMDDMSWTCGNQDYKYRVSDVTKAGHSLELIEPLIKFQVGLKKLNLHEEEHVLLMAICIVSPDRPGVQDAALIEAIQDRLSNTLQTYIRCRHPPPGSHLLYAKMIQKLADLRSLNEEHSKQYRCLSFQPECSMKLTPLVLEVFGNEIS
# In short: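 Antagonist-mode beta-lactamase reporter assay: HEK293T VDR-UAS-bla cells were exposed to titrated compound alongside 1-alpha,25-dihydroxyvitamin D3 at 3 nM final for 16 h. Values were normalized to the 50 nM agonist control and DMSO basal, with IC50 and efficacy from Hill equation fits.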
# [20] = biological target: Vitamin D3 receptor (Homo sapiens) (UniProt P11473); experiment: qHTS assay for small molecule agonists of vitamin D receptor signaling (AID 588543; calls by dose curve)
# In short: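 Agonist-mode beta-lactamase reporter: HEK293T VDR-UAS-bla cells in charcoal-stripped 2% FBS, compound series 16 h 37 C, CCF4 2 h RT. EC50 from Hill fit, scaled against DMSO and 50 nM calcitriol control.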
# [21] = qHTS assay for small molecule agonists of retinoid X receptor alpha signaling (AID 588544; calls by dose curve); details: HEK293T RXRa-UAS-bla, beta-lactamase reporter, 18 h; 530 nm emission
# [22] = biological target: Retinoic acid receptor RXR-alpha (Homo sapiens) (UniProt P19793); experiment: as above
# Retinoic acid receptor RXR-alpha (Homo sapiens), sequence (P19793 whole entry, looked up): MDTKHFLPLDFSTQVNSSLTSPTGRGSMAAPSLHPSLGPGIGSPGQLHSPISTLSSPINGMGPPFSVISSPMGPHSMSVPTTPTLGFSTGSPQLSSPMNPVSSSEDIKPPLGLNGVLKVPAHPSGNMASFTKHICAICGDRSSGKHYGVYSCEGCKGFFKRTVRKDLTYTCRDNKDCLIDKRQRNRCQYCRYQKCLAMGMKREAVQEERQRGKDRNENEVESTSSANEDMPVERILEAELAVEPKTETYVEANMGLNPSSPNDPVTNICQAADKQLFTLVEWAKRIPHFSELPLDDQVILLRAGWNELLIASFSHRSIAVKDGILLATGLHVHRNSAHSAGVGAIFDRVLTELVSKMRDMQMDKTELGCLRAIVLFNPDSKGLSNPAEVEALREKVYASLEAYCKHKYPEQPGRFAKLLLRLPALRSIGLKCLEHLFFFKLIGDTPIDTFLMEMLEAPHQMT
# [23] = biological target: Thyroid hormone receptor beta (Homo sapiens) (UniProt P10828); experiment: qHTS assay for small molecule agonists of thyroid hormone receptor beta signaling (AID 588545; calls by dose curve)
# Thyroid hormone receptor beta (Homo sapiens), sequence (P10828 whole entry, looked up): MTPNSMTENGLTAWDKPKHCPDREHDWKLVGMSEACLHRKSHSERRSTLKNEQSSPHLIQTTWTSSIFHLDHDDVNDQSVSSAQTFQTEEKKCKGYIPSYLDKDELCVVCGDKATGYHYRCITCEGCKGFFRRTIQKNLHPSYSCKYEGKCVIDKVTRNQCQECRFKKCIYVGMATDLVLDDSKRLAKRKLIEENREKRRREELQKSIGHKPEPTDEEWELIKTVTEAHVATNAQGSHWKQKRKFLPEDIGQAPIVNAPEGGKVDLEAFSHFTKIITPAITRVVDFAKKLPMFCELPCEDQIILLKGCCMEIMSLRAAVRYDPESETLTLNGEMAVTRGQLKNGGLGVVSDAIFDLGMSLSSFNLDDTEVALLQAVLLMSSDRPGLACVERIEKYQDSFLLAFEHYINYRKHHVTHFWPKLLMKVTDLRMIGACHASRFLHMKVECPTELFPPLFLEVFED
# In short: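 Agonist activity was read as beta-lactamase CCF4 fluorescence (405 ex, 460/530 em), scaled between DMSO (0%) and 10 nM T3 (100%), then Hill-fitted for EC50 and efficacy. HEK 293 TR-UAS-bla cells in 2% charcoal/dextran FBS medium were exposed 18 h at 37 C.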
# [24] = qHTS assay for small molecule antagonists of retinoid X receptor alpha signaling (AID 588546; active means well fitted inhibition curve with a large enough effect in the signal ratio, with a control signal flat, not every such curve was filed as active; the % refers to the signal ratio;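 further: cells stimulated with 9-cis-retinoic acid as agonist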); details: HEK293T RXRa-UAS-bla, beta-lactamase ratio, antagonist mode; measured here: W530 green channel, cytotoxicity proxy
# In short: (§2)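 Beta-lactamase reporter inhibition, read as CCF4 fluorescence ratio (ex 405, em 460/530 nm) after 2 h at RT. HEK293T UAS-bla cells, 2500/well, were stimulated with 9-cis-RA at 500 or 100 nM final alongside test compound for 18 h at 37 C.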
# [25] = biological target: Retinoic acid receptor RXR-alpha (Homo sapiens) (UniProt P19793); experiment: as above; details: HEK293T RXRa-UAS-bla, beta-lactamase ratio, antagonist mode
# In short: as §2
# [26] = biological target: Thyroid hormone receptor beta (Homo sapiens) (UniProt P10828); experiment: qHTS assay for small molecule antagonists of thyroid hormone receptor beta signaling (AID 588547; active means well fitted inhibition curve with a large enough effect in the signal ratio, with a control signal flat, not every such curve was filed as active; the % refers to the signal ratio;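 further: cells stimulated with 0.4 nM T3 agonist during compound exposure; series mostly up to about 77 µM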); details: TR-UAS-bla HEK293, beta-lactamase ratio, antagonist mode, 18 h
# In short: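 Inhibition of T3-driven (0.4nM final) beta-lactamase reporter activity was measured over 0.59 nM to 92 uM compound after 18 h at 37 C. The cells were GripTite HEK293 TR-UAS-bla in charcoal/dextran-stripped serum, with CCF4 ratio read-out and IC50 from Hill fits.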
smiles,measurement,setting,value
C=CCc1ccc(OC)c(OC)c1,Potency,[1],inactive
same,Potency,[2],inactive
same,Potency,[3],inactive
same,Potency,[4],inactive
same,Potency,[5],inactive
same,Potency,[6],inactive
same,Potency,[7],inactive
same,Potency,[8],inactive
same,Potency,[9],inactive
same,Potency,[10],inactive
same,outcome,[11],inactive
same,outcome,[12],inactive
same,activation,[13],-12.3% (inactive)
same,Potency,[14],inactive
same,max response,[15],10.2% and -6.71%
same,Potency,[16],inactive
same,outcome,[17],inactive
same,outcome,[18],inactive
same,outcome,[19],inactive
same,outcome,[20],inactive
same,max response,[21],-12.6% and 4.43%
same,outcome,[22],inactive
same,outcome,[23],inactive
same,max response,[24],-6.05% and 0.363%
same,max response,[25],9.84% (inactive) and -24.7% (inactive)
same,activity change % (negative = inhibition),[26],11.4% (inactive)
